The target in experiment [1] is Cell division control protein 42 homolog (Homo sapiens) (UniProt P60953). Description: inhibition of fluorescent GTP binding to constitutively active Cdc42 – biochemical, multiplex bead flow cytometry, Bodipy-FL-GTP, dose response (AID 1333;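 active means fitted half-maximal concentration within the tested dose range, moderate curve steepness, a statistically real signal drop, and little compound fluorescence or tag-binding interference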).
Experiment [2] has the same target. The experiment can be described thus: inhibition of fluorescent GTP binding to wildtype Cdc42 – biochemical, multiplex bead flow cytometry, Bodipy-FL-GTP, dose response (AID 1334;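 active means fitted half-maximal concentration within the tested range, moderate curve steepness, significant signal drop, and little compound fluorescence or bead-linkage interference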). The conditions noted are these: bead-based flow cytometry, Bodipy-FL-GTP binding to GST-Cdc42; at 100 µM (top of the series) unless noted. For orientation: Flow cytometry measures light scatter and fluorescence of single cells or particles in a stream.

The target of experiment [3] is GTPase HRas (Homo sapiens) (UniProt P01112). Description: Ras wt fluorescent GTP loading blockade – biochemical, wildtype, multiplex bead flow cytometry, dose response (AID 1335;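 active means fitted half-maximal concentration within 10 nM to 100 µM, steepness 0.5 to 2, significant signal drop, low assay interference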). The conditions noted are these: bead-based flow cytometry, Bodipy-GTP binding to GST-Ras; at 100 µM (top of the series) unless noted.
Experiment [4] relates to Ras-related protein Rab-7a (dog), GTP binding. Description: blockers of fluorescent GTP binding to Rab7 – biochemical, wildtype, multiplex bead flow cytometry, dose response (AID 1336).
The target in experiment [5] is Ras-related C3 botulinum toxin substrate 1 (Homo sapiens) (UniProt P63000). Description: inhibition of wildtype Rac1 nucleotide loading – biochemical, multiplex bead flow cytometry, dose response (AID 1340;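 active means dose curve with midpoint inside tested range, moderate steepness, plateau gap beyond fit error, low compound glow and bead-link interference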). To be noted: GST-Rac1 beads, Bodipy-FL-GTP binding; at 100 µM (top of the series) unless noted.
Experiment [6] has as its target GTPase HRas (Homo sapiens) (UniProt P01112). Description: blockade of GTP loading onto mutant Ras – biochemical, activated mutant, multiplex bead flow cytometry, dose response (AID 1341;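 active means dose-response curve with midpoint inside the tested range, moderate steepness, significant amplitude and little compound fluorescence or bead-attachment interference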;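 further: GST-tagged constitutively activated Ras mutant immobilized on beads and multiplexed with other GTPases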).

Molecules are shown by their SMILES. For part of these data: Entries with a potency or affinity are not part of this list. Calls of active or inactive are those of the source. Unless noted, how the calls were made is not given here.

This note sets out measurements from PubChem BioAssay.

GTPase HRas (Homo sapiens), sequence (P01112 whole entry, looked up): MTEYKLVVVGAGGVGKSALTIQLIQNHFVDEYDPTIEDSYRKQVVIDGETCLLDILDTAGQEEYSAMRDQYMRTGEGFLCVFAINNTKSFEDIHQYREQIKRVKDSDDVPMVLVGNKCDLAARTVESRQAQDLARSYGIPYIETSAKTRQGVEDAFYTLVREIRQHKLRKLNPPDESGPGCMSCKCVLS
Cell division control protein 42 homolog (Homo sapiens), sequence (P60953 whole entry, looked up): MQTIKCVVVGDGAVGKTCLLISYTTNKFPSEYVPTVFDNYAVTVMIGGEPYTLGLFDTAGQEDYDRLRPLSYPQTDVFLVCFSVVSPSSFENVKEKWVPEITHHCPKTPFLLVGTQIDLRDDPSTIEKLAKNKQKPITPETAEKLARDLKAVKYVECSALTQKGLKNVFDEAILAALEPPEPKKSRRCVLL

As to `CC(C)(C)CC(=O)NC(=S)NCc1ccco1`, the molecule was called inactive in experiment [1], in experiment [4] and in experiment [6]. The fluorescence, percent of control (lower = inhibition) in experiment [2] was 41.6%. Further, in experiment [3], the GTP binding, percent of control came to 90.5%. Besides, in experiment [5], the GTP binding signal, raw median fluorescence (lower = inhibition) (MCF (arbitrary fluorescence units)) was found to be 312.

Turning to `COc1cc(CCNc2ccc3nnc(-c4ccccc4)n3n2)cc(OC)c1OC`, the outcome in experiment [1], in experiment [4] and in experiment [6] was inactive. Also, in experiment [2], the fluorescence, percent of control (lower = inhibition) is 34.8%. Further, the GTP binding, percent of control in experiment [3] stood at 44%. For the same molecule, the GTP binding signal, raw median fluorescence (lower = inhibition) (MCF (arbitrary fluorescence units)) in experiment [5] turned out to be 123.

As to `Cn1c(N/N=C/c2cccs2)nc2c1c(=O)n(Cc1ccccc1)c(=O)n2C`, the molecule was classed as inactive in experiment [1], in experiment [4] and in experiment [6]. Moreover, the fluorescence, percent of control (lower = inhibition) in experiment [2] was 39.1%. This molecule also had a GTP binding, percent of control in experiment [3] of 51.7%. In experiment [5], this molecule displayed a GTP binding signal, raw median fluorescence (lower = inhibition) (MCF (arbitrary fluorescence units)) of 143.

For the molecule `CCOc1cc(/C=C(/C#N)c2nc3ccccc3[nH]2)ccc1OCc1ccc(C(=O)O)o1`, the outcome in experiment [1], in experiment [4] and in experiment [6] was inactive. Also, the fluorescence, percent of control (lower = inhibition) in experiment [2] was found to be 56.8%. In experiment [3], this molecule returned a GTP binding, percent of control of 84.9%. The GTP binding signal, raw median fluorescence (lower = inhibition) (MCF (arbitrary fluorescence units)) in experiment [5] was determined as 103.

As for `O=C(O)c1cc([N+](=O)[O-])ccc1NCc1ccccc1`, the molecule was called inactive in experiment [1], in experiment [4] and in experiment [6]. Besides, in experiment [2], the fluorescence, percent of control (lower = inhibition) was 121%. Also, the GTP binding, percent of control in experiment [3] came to 149%. In experiment [5], this molecule registered a GTP binding signal, raw median fluorescence (lower = inhibition) (MCF (arbitrary fluorescence units)) of 105.

On to `CCCCCCCCCCCC(=O)c1c(O)cccc1O`, for which the molecule was called inactive in experiment [1], in experiment [4] and in experiment [6]. The fluorescence, percent of control (lower = inhibition) in experiment [2] is 28.4%. Also, the GTP binding, percent of control in experiment [3] was 79.8%. Also, the GTP binding signal, raw median fluorescence (lower = inhibition) (MCF (arbitrary fluorescence units)) in experiment [5] turned out to be 241.

Regarding `NS(=O)(=O)c1ccc(-c2ccc(/C=C3\C(=O)Nc4cc(Cl)ccc43)o2)cc1`, the molecule was called inactive in experiment [1], in experiment [4] and in experiment [6]. Moreover, the fluorescence, percent of control (lower = inhibition) in experiment [2] amounted to 38%. Also, the GTP binding, percent of control in experiment [3] is 78.4%. Further, in experiment [5], the GTP binding signal, raw median fluorescence (lower = inhibition) (MCF (arbitrary fluorescence units)) came out at 152.

Consider `COC(=O)c1c(N2C(=O)[C@H]3[C@@H](C2=O)[C@]2(C(=O)Nc4c2ccc(C)c4C)N2CCC[C@@H]32)sc(C)c1C`, for which the outcome in experiment [1], in experiment [4] and in experiment [6] was inactive. Also, the fluorescence, percent of control (lower = inhibition) in experiment [2] worked out at 55.3%. The GTP binding, percent of control in experiment [3] was 71.4%. The molecule further displayed a GTP binding signal, raw median fluorescence (lower = inhibition) (MCF (arbitrary fluorescence units)) in experiment [5] of 0.

For the molecule `CCCc1cc(NCc2ccccn2)n2c(nc3ccccc32)c1C#N`, the molecule was called inactive in experiment [1], in experiment [4] and in experiment [6]. Besides, the fluorescence, percent of control (lower = inhibition) in experiment [2] amounted to 30.1%. In experiment [3], this molecule had a GTP binding, percent of control of 68.2%. In experiment [5], this molecule came in with a GTP binding signal, raw median fluorescence (lower = inhibition) (MCF (arbitrary fluorescence units)) of 167.

As to `Cc1cccc(C)c1CCOc1ncccc1C(=O)O`, the outcome in experiment [1], in experiment [4] and in experiment [6] was inactive. Also, in experiment [2], the fluorescence, percent of control (lower = inhibition) was 80.3%. The molecule also came in with a GTP binding, percent of control in experiment [3] of 251%. The GTP binding signal, raw median fluorescence (lower = inhibition) (MCF (arbitrary fluorescence units)) in experiment [5] turned out to be 70.2.

On to `Cc1nn(-c2ccc(F)cc2)c(Cl)c1/C=C(\CCC(=O)O)c1nc2ccccc2s1`, for which the molecule was classed as inactive in experiment [1], in experiment [4] and in experiment [6]. Also, the fluorescence, percent of control (lower = inhibition) in experiment [2] came out at 64.7%. Further, the GTP binding, percent of control in experiment [3] came to 53.6%. For the same molecule, in experiment [5], the GTP binding signal, raw median fluorescence (lower = inhibition) (MCF (arbitrary fluorescence units)) stood at 164.

Take `COc1nc(Nc2ccc(O)cc2)nc(OC(C(F)(F)F)C(F)(F)F)n1`: the molecule was called inactive in experiment [1], in experiment [4] and in experiment [6]. In experiment [2], the fluorescence, percent of control (lower = inhibition) was found to be 101%. Moreover, in experiment [3], the GTP binding, percent of control is 161%. The same molecule yielded a GTP binding signal, raw median fluorescence (lower = inhibition) (MCF (arbitrary fluorescence units)) in experiment [5] of 172.

In the case of `COc1ccc(-c2cc(=O)c(C(=O)c3ccc(C)cc3)n[nH]2)cc1`, the call in experiment [1], in experiment [4] and in experiment [6] was inactive. Further, the fluorescence, percent of control (lower = inhibition) in experiment [2] came out at 35.8%. In experiment [3], this molecule yielded a GTP binding, percent of control of 80.8%. Also, the GTP binding signal, raw median fluorescence (lower = inhibition) (MCF (arbitrary fluorescence units)) in experiment [5] was 317.

For the molecule `Nc1c(S(=O)(=O)c2cccs2)c2nc3ccccc3nc2n1/N=C/c1cccc(O)c1`, the call in experiment [1], in experiment [4] and in experiment [6] was inactive. In addition, in experiment [2], the fluorescence, percent of control (lower = inhibition) is 30.6%. In experiment [3], the GTP binding, percent of control was 77.3%. Moreover, the GTP binding signal, raw median fluorescence (lower = inhibition) (MCF (arbitrary fluorescence units)) in experiment [5] is 101.

Regarding `NS(=O)(=O)c1cccnc1Nc1c(Cl)cccc1Cl`, the molecule was classed as inactive in experiment [1], in experiment [4] and in experiment [6]. In addition, in experiment [2], the fluorescence, percent of control (lower = inhibition) was found to be 90.6%. Moreover, in experiment [3], the GTP binding, percent of control was found to be 152%. The molecule further returned a GTP binding signal, raw median fluorescence (lower = inhibition) (MCF (arbitrary fluorescence units)) in experiment [5] of 187.
